The assay concerns HEK293T (UBE3A T485A transfected, BAR Wnt reporter). Briefly: Wnt reporter firefly/Renilla luciferase ratio relative to plate median (fold (linear ratio)); higher = more Wnt/beta-catenin reporter activation. The note with it: 24 h. The gist of the method:
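Using Fugene 6, HEK293T cells in white 384-well plates (4500 cells/well; DMEM, 10% FBS, 37°C, 5% CO2) were transfected with a BAR firefly luciferase Wnt reporter, TK-Renilla and an expression plasmid. After four hours, robots dosed the chemicals at 0.01–100 uM, and a Dual-Glo luciferase readout followed 24 h later. Per-plate median-centred firefly/Renilla ratios gave Wnt activity, while per-plate median-centred raw Renilla signals gave cell health. Four biological replicates were averaged.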

Over roughly 1,100 compounds, “Wnt reporter firefly/Renilla luciferase ratio relative to plate median” has its median near 1.1; the highest 2% begin near 1.6. This is one part of a sample in which the highest values are shown more often than they occur.

Turning to `CNC(=O)/C=C(\C)OP(=O)(OC)OC` [Monocrotophos], the “Wnt reporter firefly/Renilla luciferase ratio” value was 0.971 (concentration: 0.01 uM); 1.1 (concentration: 0.1 uM); 1.22 (concentration: 1 uM); 1.06 (concentration: 10 uM); 1.12 (concentration: 100 uM).
As for `CCCCCCCCCc1ccc(O)cc1` [4-Nonylphenol], the “Wnt reporter firefly/Renilla luciferase ratio” value stood at 0.995 (concentration: 0.1 uM), 0.971 (concentration: 1 uM), 1.16 (concentration: 10 uM) and 0.953 (concentration: 100 uM).
Turning to `Cc1cccc([N+](=O)[O-])c1C` [1,2-Dimethyl-3-nitrobenzene], the “Wnt reporter firefly/Renilla luciferase ratio” value reads like this: (concentration: 0.1 uM) 0.993; (concentration: 1 uM) 0.898; (concentration: 10 uM) 0.848; (concentration: 100 uM) 1.57.
For `CC(C)(OOC(C)(C)c1ccccc1)c1ccccc1` [Dicumyl peroxide], in that order: 1.15, 0.998, 0.968 and 1.39.
Take `Clc1ccc(C(c2ccccc2Cl)C(Cl)(Cl)Cl)cc1` (stereo not drawn): the “Wnt reporter firefly/Renilla luciferase ratio” value is, setting by setting: (concentration: 0.1 uM) 0.989; (concentration: 1 uM) 0.858; (concentration: 10 uM) 0.978; (concentration: 100 uM) 1.08.
Take `CON=C(C(=O)OC)c1ccccc1CON=C(C)c1cccc(C(F)(F)F)c1` [Trifloxystrobin]: the “Wnt reporter firefly/Renilla luciferase ratio” value reads like this: (concentration: 0.01 uM) 0.871; (concentration: 0.1 uM) 1.03; (concentration: 1 uM) 0.939; (concentration: 10 uM) 0.327.
For the compound `CCC(CC)Nc1c([N+](=O)[O-])cc(C)c(C)c1[N+](=O)[O-]` [Pendimethalin], the “Wnt reporter firefly/Renilla luciferase ratio” value is, setting by setting: (concentration: 0.01 uM) 0.882; (concentration: 0.1 uM) 0.866; (concentration: 1 uM) 0.946; (concentration: 10 uM) 0.92; (concentration: 100 uM) 1.08.
For `Clc1ccccc1-c1nnc(-c2ccccc2Cl)nn1` [Clofentezine] the same measures were 1.31, 1.25, 0.999, 1.19 and 1.59.
For `CS(=O)(=O)c1cc(C(F)(F)F)ccc1C(=O)c1cnoc1C1CC1` [Isoxaflutole] the same measures were 1.11, 1.4, 1.02, 1.36 and 1.45.
For `CCCN(CCOc1c(Cl)cc(Cl)cc1Cl)C(=O)n1ccnc1` [Prochloraz] the same measures were 1.14, 1.15, 0.904, 1.05 and 0.247.
As for `O=[N+]([O-])c1ccc(Oc2ccc(Cl)cc2Cl)cc1` [Nitrofen], the “Wnt reporter firefly/Renilla luciferase ratio” value by setting is: (concentration: 0.1 uM) 1.04; (concentration: 1 uM) 0.882; (concentration: 10 uM) 1.01; (concentration: 100 uM) 1.28.
Take `O=[N+]([O-])c1cc(C(F)(F)F)c(Cl)c([N+](=O)[O-])c1Nc1ncc(C(F)(F)F)cc1Cl` [Fluazinam]: the “Wnt reporter firefly/Renilla luciferase ratio” value is, setting by setting: (concentration: 0.01 uM) 0.902; (concentration: 0.1 uM) 0.969; (concentration: 1 uM) 1.24; (concentration: 10 uM) 0.338.
For `CCCCOC(=O)[C@@H](C)Oc1ccc(Oc2ccc(C#N)cc2F)cc1` [Cyhalofop-butyl], the “Wnt reporter firefly/Renilla luciferase ratio” value turned out to be 1.1 (concentration: 0.01 uM); 0.959 (concentration: 0.1 uM); 1.06 (concentration: 1 uM); 0.848 (concentration: 10 uM); 0.697 (concentration: 100 uM).
`N#CC(Br)(Br)C(N)=O` [2,2-Dibromo-3-nitrilopropionamide]: the “Wnt reporter firefly/Renilla luciferase ratio” value (concentration: 0.1 uM) stood at 1.26, the “Wnt reporter firefly/Renilla luciferase ratio” value (concentration: 1 uM) amounted to 1.24, the “Wnt reporter firefly/Renilla luciferase ratio” value (concentration: 10 uM) was 1.3 and the “Wnt reporter firefly/Renilla luciferase ratio” value (concentration: 100 uM) turned out to be 1.23.
Regarding `c1ccc(N=Nc2ccccc2)cc1` [Azobenzene], the “Wnt reporter firefly/Renilla luciferase ratio” value worked out at 1.35 (concentration: 0.1 uM), 1.05 (concentration: 1 uM), 1.38 (concentration: 10 uM) and 1.1 (concentration: 100 uM).
For `CCCCCCCCCc1ccc(O)cc1` [4-Nonylphenol, branched], in that order: 1.17, 1.09, 0.969 and 1.71.
For `COC(=O)Nc1nc2ccccc2[nH]1` [Carbendazim] the same measures were 1.09, 1.16, 0.661 and 0.13.
For `CN(C)c1ccc(Cc2ccc(N(C)C)cc2)cc1` [4,4'-Methylenebis(N,N-dimethylaniline)], the “Wnt reporter firefly/Renilla luciferase ratio” value came to 1.02 (concentration: 0.1 uM), 1.07 (concentration: 1 uM), 1.14 (concentration: 10 uM) and 0.474 (concentration: 100 uM).
Consider `CN1COCN(Cc2cnc(Cl)s2)C1=N[N+](=O)[O-]` [Thiamethoxam], for which the “Wnt reporter firefly/Renilla luciferase ratio” value (concentration: 0.01 uM) worked out at 1.14; the “Wnt reporter firefly/Renilla luciferase ratio” value (concentration: 0.1 uM) was found to be 1.19; the “Wnt reporter firefly/Renilla luciferase ratio” value (concentration: 1 uM) amounted to 1.01; the “Wnt reporter firefly/Renilla luciferase ratio” value (concentration: 10 uM) stood at 0.971; the “Wnt reporter firefly/Renilla luciferase ratio” value (concentration: 100 uM) stood at 1.2.
For `COC(=O)c1c(C(F)F)nc(C(F)(F)F)c(C2=NCCS2)c1CC(C)C` [Thiazopyr] the same measures were 0.815, 0.899, 0.947, 0.872 and 0.82.
As for `CC(=O)N=C1C=CC(=O)C=C1`, the “Wnt reporter firefly/Renilla luciferase ratio” value is, setting by setting: (concentration: 0.01 uM) 0.925; (concentration: 0.1 uM) 1.17; (concentration: 1 uM) 1; (concentration: 10 uM) 0.923; (concentration: 100 uM) 1.08.

Values taken from the supplement of paper PMC9254222.
